# This is a sample that favours compounds with a hit; in the whole collection about 4.2% have one here.
# NALP1 inh: NALP1 inhibition; 0.61% of 280,000 active; inhibition, % at 10 µM; S. cerevisiae NALP1/ASC/caspase-1 growth, X-gal OD620, 72 h; in the data active means inhibition mostly above about 24%, no sharp cut-off; inactive means mostly below about 32%
# tim23-1 inh: inhibits growth of tim23-1 mutant yeast | S. cerevisiae tim23-1 growth, BacTiter-Glo luminescence, 24 h | inhibition, % at 20 µM | 1.3% of 330,000 active | AID 463212;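 active means growth inhibition of the mutant yeast at or above 50%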;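 further: temperature-sensitive mutant grown at 25 °C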
# tim10-1 inh: tim10-1 yeast growth inhibition | S. cerevisiae tim10-1 ts strain growth, BacTiter-Glo, 24 h | 2.2% of 330,000 active | inhibition, % at 20 µM;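 active means inhibition of at least 40%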;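 further: mutant grown at 25 °C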
# NALP3 yeast inh: NALP3 inhibition in yeast; Yeast reconstituted NLRP3/ASC/caspase-1, beta-gal luminescence, 24 h; inhibition, % at 10 µM; 0.39% of 330,000 active;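 active means inhibition of 50% or more; inactive means inhibition below 50%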
# V-ATPase pH: regulators of yeast V-ATPase proton transport | S. cerevisiae, pHLuorin cytosolic pH fluorescence | response, % at 10 µM | 0.37% of 350,000 active | AID 504577; in the data active means response mostly above about 7.3%, no sharp cut-off; inactive means mostly below about 5.4%; further: actives read high
# TIM10 inh: inhibits growth of TIM10 yeast strain; 1.4% of 330,000 active; inhibition, % at 10 µM; S. cerevisiae TIM10 strain growth, BacTiter-Glo luminescence, 24 h; AID 463195;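 active means inhibition of 40% or more at the single tested concentration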;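 further: wild-type TIM10 isogenic control strain grown at permissive 25 °C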
# NALP3 yeast conf: NALP3 inhibition confirmation in yeast; shares compounds with NALP3 yeast inh; yeast expressing human NALP3, luminescence; inhibition, % at 10 µM; 81% of 1,300 active; in the data active means inhibition above about 48%
# Casp1-ASC yeast: caspase-1-ASC yeast counter-screen hit | yeast expressing Caspase-1-ASC, luminescence counter screen | inhibition, % at 10 µM | 66% of 1,000 active | AID 488784 | shares compounds with NALP3 yeast inh
# NALP3 retest: confirmation retest of NALP3 inhibitors in yeast; shares compounds with NALP3 yeast inh; yeast expressing human NALP3, luminescence read-out; inhibition, % at 10 µM; 53% of 1,000 active; AID 488794
# A number is an active result; . = inactive; / = no result given. Unless noted, no stated cut-off is given here; in the data, active means inhibition above about 50%; inactive means the rest.
SMILES,NALP1 inh,tim23-1 inh,tim10-1 inh,NALP3 yeast inh,V-ATPase pH,TIM10 inh,NALP3 yeast conf,Casp1-ASC yeast,NALP3 retest
CC(C)n1c2ccccc2c2nnc(SCC(=O)Nc3ccccc3C(=O)O)nc21,.,.,.,.,.,.,/,/,/
N/C(Cc1cccs1)=N\OC(=O)COc1ccccc1Cl,.,.,.,.,.,.,/,/,/
CC(=O)Nc1ccc(OS(=O)(=O)c2ccc(C)cc2C)cc1,.,.,.,.,.,.,/,/,/
O=C(CCl)N(CCCNC(=O)C(F)(F)F)c1ccc([N+](=O)[O-])cc1,.,.,.,.,.,.,/,/,/
COc1ccc(C(=O)N/C(=C\c2ccc(SC)cc2)C(=O)NCCCn2ccnc2)cc1OC,/,.,.,.,.,.,/,/,/
O=[N+]([O-])c1ccc(/C=N/NS(=O)(=O)c2ccc(Cl)cc2)o1,.,/,/,/,.,/,/,/,/
CCN(CC)CCCn1c2c(c(SCC(=O)Nc3ccc(OC(F)(F)F)cc3)nc1=O)CCC2,/,.,.,.,.,.,/,/,/
COc1ccccc1C(=O)N1c2ccccc2Sc2ccccc21,.,.,.,.,.,.,/,/,/
CC(=O)N1N=C(c2ccc3ccccc3c2)OC1(C)C,60,.,.,63,.,.,.,/,/
CCN(CC)C(=O)c1sc(NC(=O)Cc2ccccc2)c(C#N)c1C,.,.,.,.,.,.,/,/,/
CCc1ccccc1NC(=O)c1cnn(-c2ccccc2)c1C,.,.,.,52,.,.,74,61,56
Cc1nc2cc(NC(=O)c3ccc(Br)s3)ccc2s1,.,.,.,51,.,.,69,.,.
CC(C)(C)C(=O)/C=c1\[nH]c(=O)/c(=C\c2ccccc2F)s1,.,.,.,.,.,.,/,/,/
COc1ccc(N2CCN(S(=O)(=O)CCNC(=O)C3CCCCC3)CC2)cc1,.,.,.,.,.,.,/,/,/
Cc1cc(=O)oc2cc(OCC(=O)NCCc3nc4ccccc4[nH]3)ccc12,38.3,.,.,.,.,.,/,/,/
Fc1ccc(-n2c(CN3CCCCC3)n[nH]c2=S)cc1,.,.,.,.,14,.,/,/,/
COc1cccc(CCc2nnc(N)s2)c1,.,.,.,.,.,.,/,/,/
COc1cc(N)c2ncsc2c1,/,/,/,/,.,/,/,/,/
Cc1cccc(-n2c(=O)c3ccccc3n3c(=S)[nH]nc23)c1C,.,.,.,.,.,.,/,/,/
CCOc1ccc(CCNS(=O)(=O)c2ccc3c(c2)N(C(C)=O)CCO3)cc1OCC,.,.,.,.,.,.,/,/,/
COc1ccc(NC(=O)N2CCCc3ccccc32)c(OC)c1,.,.,.,.,.,.,/,/,/
Cc1ccc(C(=O)Cn2cnc3ccccc3c2=O)cc1,.,.,.,52,.,.,64,.,.
Cc1ccc(Nc2ccc(NCc3ccccc3)nn2)cc1C,.,.,.,.,.,.,/,/,/
C/C(=N/Nc1ncc(Br)cn1)c1ccc(Br)cc1,.,.,.,55,.,.,70,61,52
Cc1ccccc1NC(=O)NC1(C(=O)N2CCC(C(N)=O)CC2)CCCCC1,.,.,.,.,.,.,/,/,/
SMILES,NALP1 inh,tim23-1 inh,tim10-1 inh,NALP3 yeast inh,V-ATPase pH,TIM10 inh,NALP3 yeast conf,Casp1-ASC yeast,NALP3 retest
CCOC(=O)c1cnn(-c2cc(C)cc(C)c2)c1N,.,.,.,.,.,.,70,57,58
CO/N=C(\Cn1ncc(N2CCCC2)c(Br)c1=O)c1ccc(Cl)cc1,.,.,.,77,.,.,69,78,57
COc1ccc2c(=O)c3ccccc3oc2c1,.,.,.,57,.,.,68,.,.
COC(=O)CNc1cc(S(=O)(=O)N2CCCCC2)ccc1Oc1ccc(C(=O)OC)cc1,.,.,.,66,.,.,70,.,.
COc1ccc(Cl)cc1Nc1nnc(-c2ccncc2)s1,.,.,.,.,.,.,/,/,/
Cc1c(C=O)c2ccccn2c1C(=O)c1ccc(F)cc1,.,.,.,59,.,.,72,60,54
CN1c2ccccc2Sc2cc(N)ccc21,52,.,.,64,.,.,.,74,61
O=C(Nc1nnc(CCc2ccccc2)s1)c1ccccc1,.,.,.,51,.,.,70,.,.
CO/N=C/NC(=O)Cc1cn(-c2ncc(C(F)(F)F)cc2Cl)c2ccccc12,.,.,.,56,.,.,64,.,.
Cc1ccc(C)c(NC(=O)c2cnn(-c3ccccc3)c2C)c1,.,.,.,55,.,.,66,.,.
Cn1c(SCc2ccc(Br)cc2)nc2ccccc2c1=O,.,.,.,.,.,.,/,/,/
Cc1cccc(OCCn2c(=S)[nH]c3ccccc32)c1,.,.,.,.,.,.,/,/,/
Cc1ccc(/C=C/C(=O)c2ccccc2O)cc1,.,.,.,.,.,.,/,/,/
N#C/C(=N\Nc1ccc(Cl)cc1)C(N)=S,/,.,.,75,.,.,90,/,/
Cc1ccc(C(=O)N2CCN(c3ccccc3Cl)CC2)cc1[N+](=O)[O-],38,.,.,.,.,.,/,/,/
CNC(=O)c1cc2cccc(OC)c2oc1=O,.,.,.,.,.,.,/,/,/
CCN(CC)c1ccc(NC(=O)c2cccnc2)c(C)c1,.,.,.,.,.,.,/,/,/
Cc1cccc(N2C(=O)CSC23CCCCC3)c1,35,.,.,.,.,.,/,/,/
CCc1ccc(C(=O)NNc2ccc(C)c(Cl)c2)cc1,.,.,.,53,.,.,53,.,.
O=C(OCCCc1cc2ccccc2c(=O)o1)c1ccc2c(c1)OCO2,/,.,.,53,.,.,.,.,.
NC(=O)C1CCN(c2nc(-c3ccccc3-c3ccccc3)cs2)CC1,/,.,.,.,.,.,/,/,/
Cc1cc(=O)c2cc3nc(-c4cccnc4)oc3c(Br)c2o1,.,.,.,.,/,.,/,/,/
COCCCN(C(=S)Nc1ccc(C)cc1Cl)C(C)c1ccncc1 (configuration not stated),.,.,.,.,.,.,/,/,/
Cc1ccc(-c2cnn(-c3cccc(C(F)(F)F)c3)c2N)cc1,.,.,.,57,.,.,66,.,.
CC(C)(C)NCC(=O)c1c[nH]c2ccccc12,30,.,.,.,.,.,/,/,/
COc1ccc(N=Nc2cc(C)ccc2O)cc1,.,.,.,.,.,.,/,/,/
ClCC1NCC(c2ccccc2Cl)c2c1[nH]c1ccccc21 (configuration not stated),.,.,.,.,.,.,/,/,/

# Bioassay records: PubChem BioAssay, several laboratories
